Values without a mark were called inactive.

These results are taken from the supplement of paper PMC5373622, “Screening for AMPA receptor auxiliary subunit specific modulators” (PLoS ONE, 2017).

In this assay the test system is GRIA2. The assay is described as follows: glutamate-evoked VSD slope (GluSlope), % of maximal glutamate response; higher = potentiation (PAM), active = hit call of the paper. To be noted: 10 µM; glutamate: EC50 (3-4 uM); clone: A2R-stg (HEK293 GluA2flip(R) + stargazin). The procedure: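 lower means inhibition (NAM); Primary voltage-sensitive dye (FLIPR Blue) screen on TetON HEK293 cells expressing GluA2flip(R) with stargazin (A2R-stg). Compound at 10 uM was preincubated for 290 s, then about EC50 glutamate (3-4 uM) was added; fluorescence was read on an FDSS at 1 Hz. GluSlope is expressed as % of the mean maximal-glutamate (1 mM) slope after vehicle subtraction. Hits deviated more than 3 SD from the plate EC50-glutamate wells. One well per compound.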
As for `Cc1ccc(-n2nc3c(c2-n2cccc2)CN(C(=O)c2cnccn2)C3)cc1C`, the “glutamate-evoked VSD slope” value was 61.4%.
On to `Cc1ccccc1OCC(=O)Nc1cc(C(=O)N2CCCC2)cn(C)c1=O`, for which the “glutamate-evoked VSD slope” value was 58.2%.
